The source made the active and inactive calls. How the source made its calls: active means hit-call score of the fitted dose curve at least 0.9, where 1 is the maximum; inactive means score below 0.9.

Read-out in the first experiment: not listed separately
The experiment in a line: BSK_CASM3C_Proliferation: Cell Proliferation Assessment in the BioMAP Diversity Plus: CASM3C Assay (AID 2283047).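 Further: sulforhodamine B total protein stain as relative cell number at 560 nm; sub-confluent cells exposed 48 h before staining; fitted both ways against DMSO so gain or loss of cell number.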 To be noted: primary human coronary artery smooth muscle cells.
Take `CC(=O)OC1CC(C)OC(C)O1` (stereo not drawn): the outcome was inactive.
`CC(=O)OCC(COC(C)=O)OC(C)=O`: the outcome was inactive.
In the case of `CCCCc1nc2cccnc2n1Cc1ccc(-c2ccccc2-c2nnn[nH]2)cc1`, the outcome was inactive.
What is called AC50 is the midpoint of the concentration-response curve, whichever way the signal moves. For `O=C1OC(c2ccc(O)cc2)(c2ccc(O)cc2)c2ccccc21`, the concentration at half-maximal activity (AC50) is 28.2 µM (active).
Take `Cc1cc(Cc2ccc(N)c(C)c2)ccc1N`: the outcome was inactive.
Still for that read-out and setting: for `CC(C)COC(=O)CCCCC(=O)OCC(C)C` the value was “inactive”; for `CCCCC(CC)COP(=O)(OCC(CC)CCCC)OCC(CC)CCCC` (stereo not drawn), “inactive”; for `O=C(Oc1ccccc1)c1cccc(C(=O)Oc2ccccc2)c1`, “inactive”.
The same measure, in the same setting: for `CCCCOC(=O)CCCCC(=O)OCCCC` the value was “inactive”.
As for `OCC(O)CO`, the outcome was inactive.
Still for that read-out and setting: for `O=NO` the value was “inactive”; for `CCCCCCC(CCCCCCCCCCC(=O)OCC(COC(C)=O)OC(C)=O)OC(C)=O` (stereo not drawn), “inactive”.
Consider `Nc1nc(Cl)nc2c1ncn2[C@H]1C[C@H](O)[C@@H](CO)O1`, for which the AC50 is 0.54 µM (active).
For `Oc1ccc(O)cc1`, the half-maximal activity concentration (AC50) is 25.7 µM (active).
In the case of `C/C=C/C=C/C(=O)O`, the outcome was inactive.
The same measure, in the same setting: then `Cc1ccc(C(C)(C)C)c(O)c1`, with “inactive”; and `CC(C)(C)c1ccccc1`, with “inactive”.
The same measure, in the same setting: then `CCCCC(CC)CO` (stereo not drawn), with “inactive”; and `N[C@@H](Cc1c[nH]c2ccccc12)C(=O)O`, with “inactive”.
`Cc1ccc(-c2cc(C(F)(F)F)nn2-c2ccc(S(N)(=O)=O)cc2)cc1`: the AC50 was 30.8 µM (active).
Regarding `O=C(O)c1cccnc1`, the outcome was inactive.
Turning to `O=C1NC(=O)C(c2ccccc2)(c2ccccc2)N1`, the result was inactive.
For the molecule `Nc1nc(=S)c2[nH]cnc2[nH]1`, the AC50 is 4.67 µM (active).
Take `CSc1ccc(Oc2ccc(S(N)(=O)=O)cc2CN(C)C)cc1C`: the AC50 is 20 µM (active).
As for `CC(=O)O[C@]1(C(C)=O)CC[C@H]2[C@@H]3C=C(Cl)C4=CC(=O)[C@@H]5C[C@@H]5[C@]4(C)[C@H]3CC[C@@]21C`, the result was inactive.
Turning to `Cc1occc(=O)c1O`, the outcome was inactive.
As for `CCCCC(CC)COC(=O)CCCCCCCC(=O)OCC(CC)CCCC` (stereo not drawn), the outcome was inactive.
Consider `CC(C)NCC(O)c1ccc(O)c(O)c1` (stereo not drawn), for which the outcome was inactive.
Take `CC(=O)S[C@H](C(=O)N[C@H]1Cc2ccccc2[C@H]2CCC[C@@H](C(=O)O)N2C1=O)C(C)C`: the result was inactive.
Take `CC(=O)O`: the result was inactive.

Read-out in a further experiment: Monokine induced gamma interferon (MIG), CXCL9 (gene 4283)
Briefly: BSK_CASM3C_MIG: BioMAP Diversity Plus: CASM3C Assay for Monokine induced gamma interferon (MIG) Biomarker Activity (AID 2283048).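 Further: MIG protein level measured by ELISA.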 To be noted: primary human coronary artery smooth muscle cells; actives raise or lower the signal.
On to `CC(=O)OC1CC(C)OC(C)O1` (stereo not drawn), for which the result was inactive.
Regarding `CC(=O)OCC(COC(C)=O)OC(C)=O`, the outcome was inactive.
On the same count and under the same terms, for `CCCCc1nc2cccnc2n1Cc1ccc(-c2ccccc2-c2nnn[nH]2)cc1` the value was “inactive”; for `O=C1OC(c2ccc(O)cc2)(c2ccc(O)cc2)c2ccccc21`, “inactive”.
As for `Cc1cc(Cc2ccc(N)c(C)c2)ccc1N`, the outcome was inactive.
`CC(C)COC(=O)CCCCC(=O)OCC(C)C`: the outcome was inactive.
With `CCCCC(CC)COP(=O)(OCC(CC)CCCC)OCC(CC)CCCC` (stereo not drawn), the outcome was inactive.
`O=C(Oc1ccccc1)c1cccc(C(=O)Oc2ccccc2)c1`: the outcome was inactive.
As to `CCCCOC(=O)CCCCC(=O)OCCCC`, the result was inactive.
For `OCC(O)CO`, the outcome was inactive.
Still for that read-out and setting: for `O=NO` the value was “inactive”; for `CCCCCCC(CCCCCCCCCCC(=O)OCC(COC(C)=O)OC(C)=O)OC(C)=O` (stereo not drawn), “inactive”; for `Nc1nc(Cl)nc2c1ncn2[C@H]1C[C@H](O)[C@@H](CO)O1`, “inactive”.
On to `Oc1ccc(O)cc1`, for which the result was inactive.
Consider `C/C=C/C=C/C(=O)O`, for which the result was inactive.
Regarding `Cc1ccc(C(C)(C)C)c(O)c1`, the result was inactive.
The same measure, in the same setting: then `CC(C)(C)c1ccccc1`, with “inactive”; and `CCCCC(CC)CO` (stereo not drawn), with “inactive”; and `N[C@@H](Cc1c[nH]c2ccccc12)C(=O)O`, with “inactive”.
Consider `Cc1ccc(-c2cc(C(F)(F)F)nn2-c2ccc(S(N)(=O)=O)cc2)cc1`, for which the AC50 is 31 µM (active).
For the molecule `O=C(O)c1cccnc1`, the result was inactive.
As to `O=C1NC(=O)C(c2ccccc2)(c2ccccc2)N1`, the result was inactive.
Regarding `Nc1nc(=S)c2[nH]cnc2[nH]1`, the outcome was inactive.
`CSc1ccc(Oc2ccc(S(N)(=O)=O)cc2CN(C)C)cc1C`: the result was inactive.
For the molecule `CC(=O)O[C@]1(C(C)=O)CC[C@H]2[C@@H]3C=C(Cl)C4=CC(=O)[C@@H]5C[C@@H]5[C@]4(C)[C@H]3CC[C@@]21C`, the result was inactive.
Turning to `Cc1occc(=O)c1O`, the outcome was inactive.
In the case of `CCCCC(CC)COC(=O)CCCCCCCC(=O)OCC(CC)CCCC` (stereo not drawn), the result was inactive.
Same read-out and setting: for `CC(C)NCC(O)c1ccc(O)c(O)c1` (stereo not drawn) the value was “inactive”; for `CC(=O)S[C@H](C(=O)N[C@H]1Cc2ccccc2[C@H]2CCC[C@@H](C(=O)O)N2C1=O)C(C)C`, “inactive”; for `CC(=O)O`, “inactive”.

Read-out in another experiment: serum amyloid A (SAA), SAA1 (gene 6288)
Briefly: BSK_CASM3C_SAA: BioMAP Diversity Plus: CASM3C Assay for serum amyloid A (SAA) Biomarker Activity (AID 2283049).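 Further: SAA protein level quantified by ELISA.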 As to conditions: primary human coronary artery smooth muscle cells; actives raise or lower the signal.
In the case of `CC(=O)OC1CC(C)OC(C)O1` (stereo not drawn), the outcome was inactive.
Consider `CC(=O)OCC(COC(C)=O)OC(C)=O`, for which the outcome was inactive.
`CCCCc1nc2cccnc2n1Cc1ccc(-c2ccccc2-c2nnn[nH]2)cc1`: the result was inactive.
Regarding `O=C1OC(c2ccc(O)cc2)(c2ccc(O)cc2)c2ccccc21`, the outcome was inactive.
`CC(C)COC(=O)CCCCC(=O)OCC(C)C`: the result was inactive.
Consider `CCCCC(CC)COP(=O)(OCC(CC)CCCC)OCC(CC)CCCC` (stereo not drawn), for which the outcome was inactive.
`O=C(Oc1ccccc1)c1cccc(C(=O)Oc2ccccc2)c1`: the outcome was inactive.
Take `CCCCOC(=O)CCCCC(=O)OCCCC`: the result was inactive.
As to `OCC(O)CO`, the result was inactive.
With `O=NO`, the result was inactive.
On the same count and under the same terms, for `CCCCCCC(CCCCCCCCCCC(=O)OCC(COC(C)=O)OC(C)=O)OC(C)=O` (stereo not drawn) the value was “inactive”; for `Nc1nc(Cl)nc2c1ncn2[C@H]1C[C@H](O)[C@@H](CO)O1`, “inactive”; for `Oc1ccc(O)cc1`, “inactive”.
For the molecule `C/C=C/C=C/C(=O)O`, the outcome was inactive.
With `Cc1ccc(C(C)(C)C)c(O)c1`, the outcome was inactive.
Turning to `CC(C)(C)c1ccccc1`, the result was inactive.
`CCCCC(CC)CO` (stereo not drawn): the outcome was inactive.
As for `N[C@@H](Cc1c[nH]c2ccccc12)C(=O)O`, the result was inactive.
On to `Cc1ccc(-c2cc(C(F)(F)F)nn2-c2ccc(S(N)(=O)=O)cc2)cc1`, for which the AC50 is 31.2 µM (active).
For the molecule `O=C(O)c1cccnc1`, the result was inactive.
Consider `O=C1NC(=O)C(c2ccccc2)(c2ccccc2)N1`, for which the result was inactive.
Take `Nc1nc(=S)c2[nH]cnc2[nH]1`: the outcome was inactive.
As for `CSc1ccc(Oc2ccc(S(N)(=O)=O)cc2CN(C)C)cc1C`, the result was inactive.
The same measure, in the same setting: then `Cc1occc(=O)c1O`, with “inactive”; and `CCCCC(CC)COC(=O)CCCCCCCC(=O)OCC(CC)CCCC` (stereo not drawn), with “inactive”.
Turning to `CC(C)NCC(O)c1ccc(O)c(O)c1` (stereo not drawn), the outcome was inactive.
Take `CC(=O)S[C@H](C(=O)N[C@H]1Cc2ccccc2[C@H]2CCC[C@@H](C(=O)O)N2C1=O)C(C)C`: the outcome was inactive.
As to `CC(=O)O`, the result was inactive.

(Values after PubChem BioAssay (EPA / NIEHS).)
